Test results taken from PubChem BioAssay (NCI).
This is part of a sample that, as a whole, favours compounds with a hit. Of some 83,000 tested, about 20% had one in any assay.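 Results are percent growth after 48 hours of single-concentration exposure. 100 means growth as in untreated cells, lower positive values show inhibition; negative values down to -100 show cell death.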 Calls of active or inactive are those of the source. How the source made its calls: active means growth percent below 10; inactive means the rest.

The compounds below were run on HCT-15 colon (assay: NCI-60 one-dose screen, 48 h (100 = growth as untreated, 0 = no growth, -100 = all killed)). Details: 10 µM unless noted.

| SMILES | growth |
| --- | --- |
| COc1cc(/C=C/C(=O)c2ccc(Nc3ncnc4ccccc34)cc2)cc(OC)c1 | 45.7% (inactive) |
| COc1ccc(C(=O)c2cc3c(N)c(C(=O)Nc4cccc(OC)c4)sc3nc2C)cc1 | 16% (inactive) |
| CCC(C)N(CCNc1cc(OC)cc2cccnc12)CCC(C)C (stereo unspecified) | 76.6% (inactive) |
| S=c1[nH]cccc1-c1nnc2n1Nc1nc3ccccc3cc1CS2 | 108% (inactive) |
| NC(=O)C1(N2CCCCC2)CCN(CCCC(=O)c2ccc(F)cc2)CC1 | 93.6% (inactive) |
| O=S(=O)(c1cccc(NC2=Nc3cccc4cccc2c34)c1)N1CCCC1 | 60.4% (inactive) |
| OC1(c2ccc(Cl)c(C(F)(F)F)c2)CCN(CCCC(c2ccc(F)cc2)c2ccc(F)cc2)CC1 | -78.5% (active) |
| O=c1[nH]nc(-c2ccc(Br)cc2)cc1Cc1ccc(O)cc1 | 105% (inactive) |
| N/C(=N\N=C\c1cc2ccccc2s1)N/N=C/c1cc2ccccc2s1 | 105% (inactive) |
| COc1ccc(C(=O)c2cc3c(N)c(C(=O)Nc4ccc(Br)cc4)sc3nc2C)cc1 | 69.3% (inactive) |
| CC1=NNC(=O)C1CCC(=O)N/N=C(\C)c1ccc2ccccc2c1 (stereo unspecified) | 107% (inactive) |
| O=C(O)c1cn(C2CC2)c2cc(N3CCN(C(=O)C[n+]4cccc5ccccc54)CC3)c(F)cc2c1=O | 55% (inactive) |
| COc1ccc(Cn2nc(-c3ccccc3)c3c2CCc2cnoc2-3)cc1 | 67.6% (inactive) |
| O=C(O)CNC(=O)CN1C(=O)c2ccccc2C1=O | 105% (inactive) |
| O=C1CCCCCCCCC(O)C(O)CCCC(c2cccs2)O1 (stereo unspecified) | 96.7% (inactive) |
| CC1CCN(C(=O)OCc2nc3nc(Cl)nc(N4CCOCC4)c3[nH]2)CC1 | -12.2% (active) |
| COc1cc(C2CC(c3cccc(Nc4ccncc4)c3)=NN2c2cc(Cl)cc(Cl)c2)cc(OC)c1OC (stereo unspecified) | -40.4% (active) |
| COC(=O)Nc1ccc(NC(=O)OC)cc1 | 108% (inactive) |
| COc1ccc(C(=O)c2cc3c(N)c(C(=O)Nc4cccc(Cl)c4C)sc3nc2C)cc1 | 15.9% (inactive) |

| SMILES | growth |
| --- | --- |
| COc1ccc(-c2nc(SC)nc(N3CCOCC3)c2C#N)cc1 | 93.9% (inactive) |
| CC(=O)NCCCS(=O)(=O)O | 103% (inactive) |
| Cn1c(COC(=O)NCCN2CCOCC2)nc2c(N3CCOCC3)nc(-c3ccccc3)nc21 | -39.4% (active) |
| CC(C)Sc1nc(NN)c(C#N)c(-c2ccccc2)n1 | 96.5% (inactive) |
| COc1ccc(-c2nc(SCC(C)C)nc(N/N=C(/C)c3ccc(OC)c(OC)c3)c2C#N)cc1 | 79.8% (inactive) |
| COc1cc2nnn3c4ncccc4c(N=O)c3c2cc1OC | 83.4% (inactive) |
| COc1ccccc1-c1c(-c2ccc(Cl)cc2)c2cc3c(cc2[nH]c1=O)OCCO3 | 73.5% (inactive) |
| O=S(=O)(NCCNc1nccc(-c2c(-c3ccc(F)c(O)c3)nc3sccn23)n1)c1ccccc1 | 92.3% (inactive) |
| CC(C)(O)C1CCCN1C(=O)c1ccccc1I (stereo unspecified) | 98.7% (inactive) |
| O=C(OCc1nc2nc(Cl)nc(N3CCOCC3)c2[nH]1)n1ccnc1 | -35.2% (active) |
| Cc1c([N+](=O)[O-])cc(C(C)(C)C)cc1[N+](=O)[O-] | 105% (inactive) |
| O=C(N/N=C/c1ccc(F)cc1)c1ccccc1Nc1cccc(C(F)(F)F)c1 | 85.6% (inactive) |
| COc1cccc(/C=C2\COc3ccc(-c4ccccc4)cc3C2=O)c1 | -36.9% (active) |
| CN1CCN(c2cc(F)c(NC3=C(Cl)C(=O)c4ncccc4C3=O)c(F)c2)CC1 | -8.53% (active) |
| Cc1cc(NC(=O)c2cnc(N3CCN(CCOCCOCCOCCOCCC(=O)N[C@H](C(=O)N4C[C@H](O)C[C@H]4C(=O)N[C@@H](C)c4ccc(-c5scnc5C)cc4)C(C)(C)C)CC3)cn2)c2ncccc2c1 | 60.5% (inactive) |
| COc1ccc(-c2ncc(-c3ccccc3)[nH]2)cc1OC | 104% (inactive) |
| O=C(CN1CCOCC1)Nc1ccc2ncnc(Nc3ccc(Oc4cccc(F)c4)c(Cl)c3)c2c1 | 72.8% (inactive) |
| O=C1Nc2c(ccc(Cl)c2Cl)/C1=C/c1ccc(F)cc1 | 80.6% (inactive) |
| COc1ccc(-c2nc(N/N=C/c3c[nH]c4ccccc34)nc(N3CCOCC3)c2C#N)cc1 | 44.1% (inactive) |

These compounds were tested on HT29 colon in the same assay as above. Details: 10 µM unless noted.

| SMILES | growth |
| --- | --- |
| COc1cc(/C=C/C(=O)c2ccc(Nc3ncnc4ccccc34)cc2)cc(OC)c1 | -38.1% (active) |
| COc1ccc(C(=O)c2cc3c(N)c(C(=O)Nc4cccc(OC)c4)sc3nc2C)cc1 | 1.18% (active) |
| CCC(C)N(CCNc1cc(OC)cc2cccnc12)CCC(C)C (stereo unspecified) | 55.6% (inactive) |
| S=c1[nH]cccc1-c1nnc2n1Nc1nc3ccccc3cc1CS2 | 106% (inactive) |
| NC(=O)C1(N2CCCCC2)CCN(CCCC(=O)c2ccc(F)cc2)CC1 | 5.09% (active) |
| O=S(=O)(c1cccc(NC2=Nc3cccc4cccc2c34)c1)N1CCCC1 | 67.4% (inactive) |
| OC1(c2ccc(Cl)c(C(F)(F)F)c2)CCN(CCCC(c2ccc(F)cc2)c2ccc(F)cc2)CC1 | -88.1% (active) |
| O=c1[nH]nc(-c2ccc(Br)cc2)cc1Cc1ccc(O)cc1 | 103% (inactive) |
| N/C(=N\N=C\c1cc2ccccc2s1)N/N=C/c1cc2ccccc2s1 | 108% (inactive) |
| COc1ccc(C(=O)c2cc3c(N)c(C(=O)Nc4ccc(Br)cc4)sc3nc2C)cc1 | 74.9% (inactive) |
| CC1=NNC(=O)C1CCC(=O)N/N=C(\C)c1ccc2ccccc2c1 (stereo unspecified) | 116% (inactive) |
| O=C(O)c1cn(C2CC2)c2cc(N3CCN(C(=O)C[n+]4cccc5ccccc54)CC3)c(F)cc2c1=O | 78.7% (inactive) |
| COc1ccc(Cn2nc(-c3ccccc3)c3c2CCc2cnoc2-3)cc1 | 84% (inactive) |
| O=C(O)CNC(=O)CN1C(=O)c2ccccc2C1=O | 110% (inactive) |
| O=C1CCCCCCCCC(O)C(O)CCCC(c2cccs2)O1 (stereo unspecified) | 114% (inactive) |
| CC1CCN(C(=O)OCc2nc3nc(Cl)nc(N4CCOCC4)c3[nH]2)CC1 | -66.8% (active) |
| COc1cc(C2CC(c3cccc(Nc4ccncc4)c3)=NN2c2cc(Cl)cc(Cl)c2)cc(OC)c1OC (stereo unspecified) | -28% (active) |
| COC(=O)Nc1ccc(NC(=O)OC)cc1 | 98.4% (inactive) |
| COc1ccc(C(=O)c2cc3c(N)c(C(=O)Nc4cccc(Cl)c4C)sc3nc2C)cc1 | 6.48% (active) |

| SMILES | growth |
| --- | --- |
| COc1ccc(-c2nc(SC)nc(N3CCOCC3)c2C#N)cc1 | 92.3% (inactive) |
| CC(=O)NCCCS(=O)(=O)O | 98.4% (inactive) |
| Cn1c(COC(=O)NCCN2CCOCC2)nc2c(N3CCOCC3)nc(-c3ccccc3)nc21 | -58.1% (active) |
| CC(C)Sc1nc(NN)c(C#N)c(-c2ccccc2)n1 | 111% (inactive) |
| COc1ccc(-c2nc(SCC(C)C)nc(N/N=C(/C)c3ccc(OC)c(OC)c3)c2C#N)cc1 | 90.4% (inactive) |
| COc1cc2nnn3c4ncccc4c(N=O)c3c2cc1OC | 57.5% (inactive) |
| COc1ccccc1-c1c(-c2ccc(Cl)cc2)c2cc3c(cc2[nH]c1=O)OCCO3 | 69.6% (inactive) |
| O=S(=O)(NCCNc1nccc(-c2c(-c3ccc(F)c(O)c3)nc3sccn23)n1)c1ccccc1 | 64.6% (inactive) |
| CC(C)(O)C1CCCN1C(=O)c1ccccc1I (stereo unspecified) | 95.4% (inactive) |
| O=C(OCc1nc2nc(Cl)nc(N3CCOCC3)c2[nH]1)n1ccnc1 | -55.2% (active) |
| Cc1c([N+](=O)[O-])cc(C(C)(C)C)cc1[N+](=O)[O-] | 87.2% (inactive) |
| O=C(N/N=C/c1ccc(F)cc1)c1ccccc1Nc1cccc(C(F)(F)F)c1 | 118% (inactive) |
| COc1cccc(/C=C2\COc3ccc(-c4ccccc4)cc3C2=O)c1 | 12.9% (inactive) |
| CN1CCN(c2cc(F)c(NC3=C(Cl)C(=O)c4ncccc4C3=O)c(F)c2)CC1 | 11.2% (inactive) |
| Cc1cc(NC(=O)c2cnc(N3CCN(CCOCCOCCOCCOCCC(=O)N[C@H](C(=O)N4C[C@H](O)C[C@H]4C(=O)N[C@@H](C)c4ccc(-c5scnc5C)cc4)C(C)(C)C)CC3)cn2)c2ncccc2c1 | 5.72% (active) |
| COc1ccc(-c2ncc(-c3ccccc3)[nH]2)cc1OC | 113% (inactive) |
| O=C(CN1CCOCC1)Nc1ccc2ncnc(Nc3ccc(Oc4cccc(F)c4)c(Cl)c3)c2c1 | 83.5% (inactive) |
| O=C1Nc2c(ccc(Cl)c2Cl)/C1=C/c1ccc(F)cc1 | 91% (inactive) |
| COc1ccc(-c2nc(N/N=C/c3c[nH]c4ccccc34)nc(N3CCOCC3)c2C#N)cc1 | 51.4% (inactive) |
